Results filed as inconclusive are left out. The source made the active and inactive calls. Calls come from the whole dose curve; as a rule, active = well fitted curve in the direction sought with a large enough effect; inconclusive = small, poorly fitted or top-dose-only effect, or another doubt; inactive = no such curve, though single readings can be large; an effect the other way counts as inactive or inconclusive.
How the values were obtained:
[1] = target: Alpha-galactosidase (Coffea arabica) (UniProt Q42656); test: Counterscreen for Glucocerebrosidase Inhibitors: qHTS Assay for Coffee Bean alpha-Galactosidase at pH 4.5 (AID 957); note: series mostly up to about 77 µM
Summary of the method: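 Coffee bean enzyme (2 nM) with 80 uM 4-methylumbelliferyl alpha-D-galactopyranoside in 50 mM citric acid, 0.005% Tween-20, pH 4.5, 20 min at room temperature; compounds 0.7 nM–77 uM. Stopped at pH 10, fluorescence 365/440 nm; AC50 from Hill fits.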

[2] = MultiTox-Fluor Cytotoxicity Assay - LYMP1-002 - Live Cells (AID 955);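 note: cells exposed to compound for 16 hours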
Summary of the method: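 Human lymphoblastoid LYMP1-002 cells, 2500/well, treated 16 h at 37 C in complete medium. Live-cell protease activity via GF-AFC fluorescence (Ex/Em 405/510) after 60 min reagent incubation; AC50 from Hill fits.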

[3] = MultiTox-Fluor Cytotoxicity Assay - LYMP1-002 - Dead Cells (AID 960);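 note: cells exposed to compound for 16 h at 37 °C; nearly all actives have a fitted effect of over 60% in size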
Summary of the method: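 Human lymphoblastoid LYMP1-002 cells, 2500/well, treated 16 h at 37 C; dead-cell protease cleavage of bis-AAF-R110 read by fluorescence (485/520); normalized to DMSO and 15 uM tetraoctylammonium bromide; AC50 from Hill fit.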

[4] = MultiTox-Fluor Cytotoxicity Assay - LYMP1-003 - Dead Cells (AID 961);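 note: cells exposed to compound for 16 h at 37 °C; nearly all actives have a fitted effect of over 70% in size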
Summary of the method: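 LYMP1-003 lymphoblastoid, 2500 cells/well, 5 hr settle then 16 hr cpd at 37 C; MultiTox-Fluor reagent 60 min RT; Ex/Em 485/520 dead-cell signal; norm. DMSO = 0%, 15 uM tetraoctylammonium bromide = 100%; Hill AC50.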

[5] = MultiTox-Fluor Cytotoxicity Assay - LYMP1-003 - Live Cells (AID 962);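 note: cells exposed to compound for 16 hours at 37 °C; cytotoxic hits lower the live-cell protease signal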
Summary of the method: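 LYMP1-003 lymphoblastoid cells, 2500/well in complete medium, treated 16 h at 37 C; live-cell protease cleavage of GF-AFC read by fluorescence (Ex/Em 405/510) after 60 min reagent; AC50 from Hill fits of concentration-response.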

[6] = Cell Viability - LYMP1-003 - Assay at 24 hr (AID 963)
Summary of the method: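 Human lymphoblastoid LYMP1-003 cells, 2500/well, treated 24 h at 37 C in complete medium. Viability read as intracellular ATP by CellTiter-Glo luminescence after 30 min at room temperature; AC50 from Hill-equation fits of qHTS concentration-response.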

[7] = Cell Viability - LYMP1-003 - Assay at 40 hr (AID 964); note: series mostly up to about 92 µM; nearly all actives have a fitted effect of over 60% in size
Summary of the method: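 LYMP1-003 human lymphoblastoid cells, 2500/well, preincubated 5 h at 37 C, then treated with compound for 40 h at 37 C. Intracellular ATP read by CellTiter-Glo luminescence after 30 min at room temperature; AC50 from Hill-equation fits.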

[8] = Cell Viability - LYMP2-003 (AID 965);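 note: cells exposed to compounds for 24 h before reading; nearly all actives have a fitted effect of over 50% in size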
Summary of the method: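 Seed 2500 lymphoblastoid cells/well; incubate 5 hr, 37 C; add compounds; incubate 24 hr, 37 C; add CellTiter-Glo, 30 min RT; read luminescence. AC50 from Hill fit.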

[9] = Cell Viability - LYMP2-004 (AID 966); note: nearly all actives have a fitted effect of over 65% in size
Summary of the method: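 Lymphoblastoid LYMP2-004 cells, 2500 per well, were preincubated for 5 hr and then treated with compound for 24 h at 37 C in complete medium. Viability was read as cellular ATP by CellTiter-Glo luminescence, and AC50 values were taken from Hill fits to concentration-response data.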

[10] = Cell Viability - LYMP2-005 (AID 967); note: series mostly up to about 92 µM
Summary of the method: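 Acute cytotoxicity is scored as a concentration-dependent drop in intracellular ATP in human lymphoblastoid LYMP2-005 cells after 24 h compound treatment. ATP is quantified by luciferase luminescence, and AC50 is derived by Hill-equation modelling.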

Measured: Potency

Alpha-galactosidase (Coffea arabica), sequence (Q42656 whole entry, looked up): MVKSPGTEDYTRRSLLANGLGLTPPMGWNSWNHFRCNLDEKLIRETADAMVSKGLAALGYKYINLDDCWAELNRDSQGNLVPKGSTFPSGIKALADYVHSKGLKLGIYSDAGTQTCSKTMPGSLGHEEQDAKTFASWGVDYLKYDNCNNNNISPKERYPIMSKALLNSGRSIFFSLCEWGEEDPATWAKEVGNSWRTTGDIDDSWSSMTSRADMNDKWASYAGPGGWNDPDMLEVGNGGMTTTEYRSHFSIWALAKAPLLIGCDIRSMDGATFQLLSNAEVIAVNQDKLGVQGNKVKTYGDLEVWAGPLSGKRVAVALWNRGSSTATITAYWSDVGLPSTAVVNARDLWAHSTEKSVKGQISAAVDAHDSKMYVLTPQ

Nc1ccc(S(=O)(=O)Nc2ccnn2-c2ccccc2)cc1
inactive: [1]

C[C@]1(O)CC[C@H]2[C@@H]3CCC4=CC(=O)CC[C@]4(C)[C@@]3(F)[C@@H](O)C[C@@]21C
not listed: [1]
inactive: all other assays above

CCCC(C)(COC(N)=O)COC(N)=O
not listed: [1]
inactive: all other assays above

CNC[C@H](O)c1cccc(O)c1
inactive: [1]

COc1cc(OC)c(OC)cc1C=O
not listed: [1]
inactive: all other assays above

Clc1ccc(C(c2ccc(Cl)cc2)C(Cl)(Cl)Cl)cc1
not listed: [1] | [6]
inactive: all other assays above

CC(C)NNC(=O)c1ccncc1
inactive: [1]

CCO/C([O-])=N/c1c[n+](N2CCOCC2)no1
inactive: [1]

CCOC(=O)CC(SP(=S)(OC)OC)C(=O)OCC (stereo not drawn)
not listed: [1] | [3] | [10]
inactive: all other assays above

COC(=O)C(c1ccccc1)C1CCCCN1 (stereo not drawn)
not listed: [1]
inactive: all other assays above

C[C@]12CCC(=O)C=C1CC[C@@H]1[C@@H]2CC[C@@]2(C)[C@H]1CC[C@]2(C)O
not listed: [1] | [3]
inactive: all other assays above

NCCc1ccc(O)cc1
inactive: all assays above

Source: PubChem BioAssay (NCATS)
